# Several values for one entry are separate records, joined by “and”; a condition that tells them apart may be missing. Equal values may be shown once. Records with an inconclusive call do not appear. Activity calls are given as the source filed them. The calls were made as follows: active = hit-call score of the fitted dose curve at least 0.9, where 1 is the maximum; inconclusive = response in the unintended direction; inactive = score below 0.9.
# Biological target: Cellular tumor antigen p53 (Homo sapiens) (UniProt P04637)
# Assay: TOX21_p53_BLA_p5_ratio: Tox21 HCT-116 p53 Agonism Beta-lactamase Assay, Ratio, Phase 5 (AID 2283599)
# Source text: TOX21_p53_BLA_p5 is a cell-based, single-readout assay that uses HCT116, a human intestinal cell line, […] in a 1536-well plate.TOX21_p53_BLA_p5_ratio is an assay readout measuring reporter gene via receptor activity and designed using inducible reporter (beta lactamase induction) detected with GAL4 b-lactamase reporter gene. The signal is derived from the ratio of cleaved (ch2) to uncleaved (ch1) reporter gene substrate used as the measure of target activity.Data from the assay component TOX21_p53_BLA_p5_ratio was analyzed into 1 assay endpoint. This assay endpoint, TOX21_p53_BLA_p5_ratio, was analyzed in the positive analysis fitting direction relative to DMSO as the negative control and baseline of activity. Using a type of inducible reporter, gain-of-signal activity can be used to understand changes in the reporter gene as they relate to the gene TP53. Furthermore, this assay endpoint can be referred to as a primary readout, because this assay has produced multiple assay endpoints and this ratio serves a reporter gene function to understand target activity. To generalize the intended target to other relatable targets, this assay endpoint is annotated to the DNA binding intended target family, where the subfamily is tumor suppressor.
# Thawing Method: Place 14 mL of pre-warmed thaw medium into a 15 mL of conical tub. Remove the vial of cells to be thawed from liquid nitrogen and thaw rapidly by placing at 37C in a water bath with gentle agitation for 1-2 minutes. Decontaminate the vial by wiping with 70% ethanol before opening in a biological safety cabinet. Transfer the vial contents drop-wise into 14 mL of thaw medium in a sterile 15-mL conical tub. Centrifuge cells at 900 rpm for 4 minutes and resuspend in thaw medium. Transfer contents to the T75 tissue culture flask containing Thaw Medium and place flask in a humidified 37C/5% CO2 incubator. Switch to growth medium at first passage.Propagation Method: Aspirate medium, rinse once in DPBS, add 0.25% Trypsin/EDTA and swirl to coat the cell evenly. Add an equal volume of Growth Medium to inactivate Trypsin after 2-3 minutes incubation at 37C. Centrifuge cells at 900 rpm for 4 minutes and resuspend in growth medium. Cell should be passage or fed at least twice a week.Assay Protocol: Harvest cells from culture in growth medium and resuspend in assay medium. 2.2 Dispense 4000 cells/5 uL/well into 1536-well black/clear bottom plates using a Multidrop dispenser. After the cells were incubated at 37C for 5 hours, 23 nL of compounds dissolved in DMSO were transferred to the assay plate by a PinTool resulting in a 217-fold dilution. Incubate the plates for 16 hours at 37C, 5% CO2. Add 1 uL of 6X LiveBLAzer FRET B/G (CCF4-AM) Substrate Mixture to each well using a BioRAPTR dispenser and incubate the plates at room temperature for 2 hours. Measure fluorescence intensity at 460 and 530 nm emission and 405 nm excitation by an Envision detector. Data is expressed as the ratio of 460nm/530nm emissions. Add 4 uL of Cell-titer Glo to each well using BioRAPTR and incubate the plates at room temperature for 2 hours. Measure fluorescence intensity by a VewLux plate reader.
# Sequence of Cellular tumor antigen p53 (Homo sapiens) (P04637 whole entry, looked up): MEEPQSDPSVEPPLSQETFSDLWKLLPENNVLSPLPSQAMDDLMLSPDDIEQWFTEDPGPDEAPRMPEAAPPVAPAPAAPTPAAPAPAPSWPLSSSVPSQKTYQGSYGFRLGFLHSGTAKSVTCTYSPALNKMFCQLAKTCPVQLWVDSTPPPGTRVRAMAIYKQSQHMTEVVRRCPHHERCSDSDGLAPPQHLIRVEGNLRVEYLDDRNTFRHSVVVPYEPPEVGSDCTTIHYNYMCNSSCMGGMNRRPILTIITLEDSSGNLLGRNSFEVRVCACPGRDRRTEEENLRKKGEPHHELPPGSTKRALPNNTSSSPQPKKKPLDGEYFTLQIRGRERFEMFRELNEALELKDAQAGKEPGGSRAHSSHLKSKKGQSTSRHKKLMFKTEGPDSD
SMILES,outcome,AC50
CNNC,inactive,
CCC1(c2ccccc2)CCC(=O)NC1=O (stereo not given),inactive,
CC(C)(C)C(=O)C(Cl)Cl,inactive,
COc1cc([C@@H]2c3cc4c(cc3[C@@H](O)[C@H]3COC(=O)[C@H]23)OCO4)cc(OC)c1O,inactive,
C[C@H]1CCC[C@H](O)CCCCCc2cc(O)cc(O)c2C(=O)O1,inactive,
CC(C)OS(C)(=O)=O,inactive,
COP(=S)(OC)Oc1ccc(S(N)(=O)=O)cc1,inactive,
CC[n+]1c(-c2ccccc2)c2cc(N)ccc2c2ccc(N)cc21,,2.77 µM (active) and 8.85 µM (active) and 4.7 µM (active)
O=NN1CCCCC1,inactive,
C#CC1(O)CCCCC1,inactive,
COC(=O)c1cncn1C(C)c1ccccc1 (stereo not given),inactive,
O=[N+]([O-])c1ccc([As](=O)(O)O)cc1,inactive,
N#Cc1sc2c(=O)c3ccccc3c(=O)c=2sc1C#N,,0.347 µM (active)
OCC(Br)CBr (stereo not given),inactive,
CC(=O)Oc1ccc2c3c1O[C@H]1[C@@H](OC(C)=O)C=C[C@H]4[C@@H](C2)N(C)CC[C@@]341,inactive,
C[C@]12Cc3nonc3C[C@@H]1CC[C@@H]1[C@@H]2CC[C@@]2(C)[C@H]1CC[C@]2(C)O,inactive,
Oc1cc(Cl)ccc1Cl,inactive,
CCOC(=O)C(Cl)C(C)=O (stereo not given),inactive,
NCC(O)c1ccc(O)cc1 (stereo not given),inactive,
SCc1ccccc1,inactive,

SMILES,outcome,AC50
O=[Se]=O,inactive,
CCCCCCCCn1cc[n+](C)c1,inactive,
CCCC[n+]1cccc(C)c1,inactive,
CCCCCON=O,inactive,
C=CC(=O)OCC(C)C,inactive,
NNC(=O)c1ccccc1,inactive,
C[C@@H]1O[C@@H](O[C@@H]2C=C3CC[C@@H]4[C@H](CC[C@]5(C)[C@@H](c6ccc(=O)oc6)CC[C@]45O)[C@@]3(C)CC2)[C@H](O)[C@H](O)[C@H]1O,inactive,
CN=CNc1ccc(C)cc1C,inactive,
Cc1ccc(-c2nc3ccc(C)cn3c2CC(=O)N(C)C)cc1,inactive,
CC(=O)[C@H]1CC[C@H]2[C@@H]3CC[C@H]4C[C@](C)(O)CC[C@]4(C)[C@H]3CC[C@]12C,inactive,
CC(N)Cc1ccc(O)cc1 (stereo not given),inactive,
C[N+]1(C)[C@@H]2CC[C@H]1CC(OC(=O)C(CO)c1ccccc1)C2 (stereo not given in full),inactive,
CN1C(=O)CC(=O)N(c2ccccc2)c2cc(Cl)ccc21,inactive,
CC(C)CON=O,inactive,
CC(Cl)(Cl)Cl,inactive,
CCCCCCCCCCCCCCCCCCn1cc[n+](C)c1,inactive,
O=C1C=C2C=C[C@@H]3C[C@@]2(O1)[C@H]1CCCCN31,inactive,
Oc1cc(Cl)c(Cl)c(Cl)c1Cl,,7.24 µM (active)
c1cc[n+]2c(c1)-c1cccc[n+]1CC2,inactive,
Oc1ccc(C2(c3ccc(O)cc3)CCCCC2)cc1,,82.3 µM (active)

# Reference: PubChem BioAssay (EPA / NIEHS)
